The values below come from PubChem BioAssay (NCATS).

Inconclusive results are not listed. The source made the active and inactive calls. Calls follow the shape of the dose curve; as a rule, active = well fitted curve in the direction sought with a large enough effect; inconclusive = small, poorly fitted or top-dose-only effect, or another doubt; inactive = no such curve, though single readings can be large; an effect the other way counts as inactive or inconclusive.

Cytochrome P450 2C9 (Homo sapiens), sequence (P11712 whole entry, looked up): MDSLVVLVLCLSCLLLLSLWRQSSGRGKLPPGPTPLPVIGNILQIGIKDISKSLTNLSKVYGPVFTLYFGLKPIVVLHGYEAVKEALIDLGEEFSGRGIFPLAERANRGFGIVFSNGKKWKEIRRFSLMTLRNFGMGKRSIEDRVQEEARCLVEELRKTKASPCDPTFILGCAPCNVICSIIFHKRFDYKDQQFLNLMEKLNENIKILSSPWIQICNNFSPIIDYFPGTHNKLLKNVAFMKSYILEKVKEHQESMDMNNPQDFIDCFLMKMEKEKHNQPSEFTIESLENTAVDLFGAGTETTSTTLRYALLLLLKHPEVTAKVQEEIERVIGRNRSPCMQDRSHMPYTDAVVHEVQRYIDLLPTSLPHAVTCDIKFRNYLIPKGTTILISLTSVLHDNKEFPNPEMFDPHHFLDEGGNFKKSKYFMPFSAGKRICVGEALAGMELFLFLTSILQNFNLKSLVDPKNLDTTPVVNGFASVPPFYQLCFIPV

The target of the first test is Cytochrome P450 2C9 (Homo sapiens) (UniProt P11712). Briefly: qHTS Assay for Inhibitors and Substrates of Cytochrome P450 2C9 (AID 883). Also: potency is read from the fitted curve at half-maximal effect; nearly all actives have a fitted effect of over 60% in size. The settings on record: recombinant CYP2C9, luciferin-H luminescence, 60 min; series mostly up to 11.4 µM; activity change, negative = inhibition: at the top concentration. Put shortly:
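Inhibition of CYP2C9 is scored as loss of luminescence, with 57uM sulphaphenazole defining 100% inhibition. Substrate Luciferin-H is used at 100uM, equal to its KM; enzyme at 10nM in 25mM KPO4, 60 min at 37C with NADPH regeneration.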
As for `COC(=O)[C@@]1(Cc2ccccc2)[C@H]2c3cc(C(=O)N4CCCC4)n(CCN4CNCC4=O)c3C[C@H]2CN1C(=O)c1ccccc1`, the Potency was 2 µM (active).

Take `COC(=O)[C@@]1(Cc2ccccc2)[C@H]2c3cc(C(=O)N4CCCC4)[nH]c3C[C@H]2CN1C(=O)c1ccccc1`: the Potency was 0.794 µM (active).

With `CCCC[C@@H]1C[C@H]1C(NC(=O)c1cccnc1)c1ccc(-c2ccccc2)cc1` (some centres not stated), the Potency is 5.01 µM (active).

In the case of `COC(=O)[C@@]1(Cc2ccc(F)cc2)[C@H]2c3cc(C(=O)N4CCCC4)n(CCc4c[nH]c5ccc(OC)cc45)c3C[C@H]2CN1C(=O)c1ccccc1`, the Potency was 7.94 µM (active).

The target of another test is Cytochrome P450 3A4 (Homo sapiens) (UniProt P08684). The test can be described thus: qHTS Assay for Inhibitors and Substrates of Cytochrome P450 3A4 (AID 884). Also: nearly all actives have a fitted effect of over 50% in size. Also: potency is read from the fitted curve at half-maximal effect. As to activity change, negative = inhibition: % is scaled to controls: 0 for no effect and ±100 for the full control effect. The settings on record: recombinant CYP3A4, Luciferin-PPXE luminescence; series mostly up to 57.1 µM; activity change, negative = inhibition: at the top concentration. Put shortly: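 Luminescent readout of luciferin produced by CYP3A4 (20 nM) dealkylation of Luciferin-PPXE, 25 uM (its KM). NADPH-driven reaction ran 60 min at RT after 10 min compound preincubation; data scaled to 57 uM ketoconazole as 100% inhibition.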
Cytochrome P450 3A4 (Homo sapiens), sequence (P08684 whole entry, looked up): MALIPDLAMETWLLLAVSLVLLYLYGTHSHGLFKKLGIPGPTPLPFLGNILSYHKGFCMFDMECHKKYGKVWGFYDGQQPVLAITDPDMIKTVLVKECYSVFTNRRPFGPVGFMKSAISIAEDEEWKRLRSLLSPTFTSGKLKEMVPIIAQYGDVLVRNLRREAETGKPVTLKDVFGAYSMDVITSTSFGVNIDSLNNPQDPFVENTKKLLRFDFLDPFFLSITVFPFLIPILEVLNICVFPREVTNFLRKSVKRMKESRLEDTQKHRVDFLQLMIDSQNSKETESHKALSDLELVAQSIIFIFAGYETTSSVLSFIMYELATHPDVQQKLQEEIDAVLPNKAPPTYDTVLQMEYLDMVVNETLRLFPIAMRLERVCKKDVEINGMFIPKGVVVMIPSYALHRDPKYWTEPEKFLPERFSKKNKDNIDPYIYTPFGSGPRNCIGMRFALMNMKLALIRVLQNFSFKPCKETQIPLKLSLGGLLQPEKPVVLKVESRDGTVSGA
(In qHTS, concentration-response curves come from the screen itself.)
Regarding `CCCn1c(C)nc2c(NCCCN(C)C)nc(C)nc21`, the “activity change, negative = inhibition” value is -8.91% (inactive).

Turning to `CCCn1c(C)nc2c(NCCO)nc(C)nc21`, the “activity change, negative = inhibition” value was -23.3% (inactive).

Regarding `CC(Cc1ccccc1)C(=O)Nc1ccccc1` (configuration not stated), the “activity change, negative = inhibition” value was -53.7% (inactive).

On to `COCCNC(=O)[C@@]1(Cc2ccccc2)C=C[C@@H](C)N1C(=O)OC`, for which the “activity change, negative = inhibition” value was -18.1% (inactive).

For `C[C@@H]1C=C[C@](Cc2ccccc2)(C(=O)O)N1C(=O)c1ccccc1`, the “activity change, negative = inhibition” value is 18.2% (inactive).

Turning to `CC1(C(=O)O)C=CCN1C(=O)c1ccccc1` (configuration not stated), the “activity change, negative = inhibition” value is -12.8% (inactive).

Take `CC1(C(=O)NCc2ccccn2)C=CCN1C(=O)c1ccccc1` (configuration not stated): the “activity change, negative = inhibition” value is -16.5% (inactive).

For `COC(=O)[C@@]1(Cc2ccccc2)[C@H]2c3cc(C(=O)N4CCCC4)[nH]c3C[C@H]2CN1C(=O)c1ccccc1`, the Potency is 2.51 µM (active).

Regarding `CC(=O)N1[C@H](Cc2ccccc2)C=C[C@]1(C)C(=O)NCc1ccccn1`, the “activity change, negative = inhibition” value was -55.7% (inactive).

Take `COC(=O)N1[C@H](Cc2ccccc2)C=C[C@]1(C)C(=O)O`: the “activity change, negative = inhibition” value is -31.8% (inactive).

As to `COC(=O)CCCCCN1C(=O)NC(c2ccc(-c3ccccc3)cc2)C(C(=O)OCc2ccccc2)=C1C` (configuration not stated), the “activity change, negative = inhibition” value is -16.5% (inactive).

`COC(=O)c1ccc(C(NC(=O)OCc2ccccc2)/C(=C/[C@@H](C)C(=O)NCc2cc(C)n(C)n2)c2cccnc2)cc1` (some centres not stated): the “activity change, negative = inhibition” value is -25.3% (inactive).

In the case of `CC(=O)N1[C@H](Cc2ccccc2)C=C[C@]1(C)C(=O)O`, the “activity change, negative = inhibition” value was -21.2% (inactive).

As to `COC(=O)N1CC=CC1(C)C(=O)O` (configuration not stated), the “activity change, negative = inhibition” value is -22.8% (inactive).

In the case of `COCCNC(=O)[C@H](C)[C@H]1C[C@]1(C)[C@H](NC(=O)OCc1ccccc1)c1ccccc1`, the Potency was 3.16 µM (active).

As for `C[C@H](CO)NC(=O)[C@H](C)[C@H]1C[C@]1(C)[C@H](NC(=O)OCc1ccccc1)c1ccccc1`, the Potency is 3.98 µM (active).

`COC(=O)N1[C@H](C)C=C[C@]1(Cc1ccccc1)C(=O)OC`: the “activity change, negative = inhibition” value is -10.5% (inactive).

`CC(Cc1ccccc1)C(=O)NCC1CC1` (configuration not stated): the “activity change, negative = inhibition” value is -11.6% (inactive).

For `CC(=O)N1C2(C=CC1(C)C(=O)NCc1ccc(C)o1)CCCCC2` (configuration not stated), the “activity change, negative = inhibition” value was -70.9% (inactive).

As to `C[C@H](CO)NC(=O)[C@H](C)[C@@H]1C[C@@]1(C)[C@@H](NC(=O)OCc1ccccc1)c1ccccc1`, the Potency is 5.01 µM (active).

As to `COC(=O)CNC(=O)[C@@]1(Cc2ccccc2)C=C[C@@H](C)N1C(=O)c1ccccc1`, the “activity change, negative = inhibition” value is -29.3% (inactive).

In the case of `CCC[C@@H]1C[C@@]1(CCC)[C@@H](NP(=O)(c1ccccc1)c1ccccc1)c1ccc(C(=O)OC)cc1`, the Potency was 3.16 µM (active).

Consider `COC(=O)[C@@]1(Cc2ccccc2)C=C[C@@H](C)N1C(=O)c1ccccc1`, for which the “activity change, negative = inhibition” value is 8.65% (inactive).

For the compound `COC(=O)[C@@]1(Cc2ccccc2)C=C[C@@H](C)N1C(C)=O`, the “activity change, negative = inhibition” value is -26.3% (inactive).

On to `COCCNC(=O)C1(CC(C)C)C=CCN1C(C)=O` (configuration not stated), for which the “activity change, negative = inhibition” value is -18.5% (inactive).

Consider `CNC(=O)C1(CC(C)C)C=CCN1C(C)=O` (configuration not stated), for which the “activity change, negative = inhibition” value is -21.5% (inactive).

Take `CNC(=O)C1(C)C=CCN1C(=O)c1ccccc1` (configuration not stated): the “activity change, negative = inhibition” value was -17.9% (inactive).

With `COC(=O)N1CC=CC1(C)C(=O)NCC1CC1` (configuration not stated), the “activity change, negative = inhibition” value is -26.7% (inactive).

In the case of `COC(=O)[C@@]1(Cc2ccc(OC)cc2)[C@H]2c3cc(C(=O)N4CCCC4)n(Cc4nc5ccccc5[nH]4)c3C[C@H]2CN1C(=O)c1ccccc1`, the Potency is 2 µM (active).

Regarding `Cc1nc(NCCO)c2nc(-c3ccccc3)n(CCN(C)C)c2n1`, the “activity change, negative = inhibition” value is 7.6% (inactive).

As to `COCCNC(=O)C1(C)C=CCN1C(C)=O` (configuration not stated), the “activity change, negative = inhibition” value is -27% (inactive).

Another test has the same target. The test can be described thus: qHTS Assay for Activators of Cytochrome P450 3A4 (AID 885). Also: nearly all actives have a fitted effect of over 65% in size. The settings on record: recombinant CYP3A4, Luciferin-PPXE luminescence, 60 min; series mostly up to 57.1 µM; activity change, positive = activation: at the top concentration. Put shortly:
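Using 20nM recombinant human CYP3A4 in potassium phosphate (200mM), substrate Luciferin-PPXE at 25uM, luminescent luciferin detection followed a 60-min RT NADPH reaction; data scaled to 57 uM ketoconazole.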
As for `COC(=O)[C@@]1(Cc2ccc(OC)cc2)[C@@H]2[C@@H](CC(=O)[C@H]2CC(=O)C(=O)N(C)C)CN1C(=O)c1ccccc1`, the “activity change, positive = activation” value was -100% (inactive).

On to `COC(=O)[C@@]1(Cc2ccccc2)[C@H]2c3cc(C(=O)N4CCCC4)n(CCN4CNCC4=O)c3C[C@H]2CN1C(=O)c1ccccc1`, for which the “activity change, positive = activation” value was -44% (inactive).

For the compound `COC(=O)[C@@]1(Cc2ccc(F)cc2)[C@H]2c3cc(C(=O)N4CCCC4)n(Cc4ccc(S(C)(=O)=O)cc4)c3C[C@H]2CN1C(=O)c1ccccc1`, the “activity change, positive = activation” value is -58.4% (inactive).

As to `COC(=O)[C@@]1(Cc2ccccc2)[C@H]2c3cc(C(=O)N4CCCC4)[nH]c3C[C@H]2CN1C(=O)c1ccccc1`, the “activity change, positive = activation” value is -86.5% (inactive).

Take `CCCC[C@@H]1C[C@H]1C(NC(=O)c1cccnc1)c1ccc(-c2ccccc2)cc1` (some centres not stated): the “activity change, positive = activation” value was -51.2% (inactive).

Turning to `COCCNC(=O)[C@H](C)[C@H]1C[C@]1(C)[C@H](NC(=O)OCc1ccccc1)c1ccccc1`, the “activity change, positive = activation” value was -96.9% (inactive).

For the compound `COC(=O)[C@@]1(Cc2ccc(F)cc2)[C@H]2c3cc(C(=O)N4CCCC4)n(CCc4c[nH]c5ccc(OC)cc45)c3C[C@H]2CN1C(=O)c1ccccc1`, the “activity change, positive = activation” value was -52.2% (inactive).

With `C[C@H](CO)NC(=O)[C@H](C)[C@@H]1C[C@@]1(C)[C@@H](NC(=O)OCc1ccccc1)c1ccccc1`, the “activity change, positive = activation” value was -86.6% (inactive).

Regarding `CCC/C=C(\CCC)C(NS(C)(=O)=O)c1ccccc1` (configuration not stated), the “activity change, positive = activation” value was -33.7% (inactive).

As for `CO[C@H]1OC[C@@]2(C)[C@@H]3C4=C(CN2C(=O)OC(C)(C)C)[C@H](C)[C@H](CO)[C@H](CO)[C@H]4CC[C@H]13`, the “activity change, positive = activation” value was -41.4% (inactive).

As to `C[C@H]1C2=C3C(CC[C@H]4C(OCc5ccc(F)cc5C(F)(F)F)OC[C@](C)([C@@H]34)N(C(=O)OC(C)(C)C)C2)C2COC(=O)OCC21` (some centres not stated), the “activity change, positive = activation” value was -64.9% (inactive).

On to `COC(=O)[C@@]1(Cc2ccc(OC)cc2)[C@H]2c3cc(C(=O)N4CCCC4)n(Cc4nc5ccccc5[nH]4)c3C[C@H]2CN1C(=O)c1ccccc1`, for which the “activity change, positive = activation” value is -113% (inactive).
